Measurements: PubChem BioAssay (NCI)
The panel holds about 83,000 compounds, 20% with a hit somewhere; the sample as a whole holds those more often.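 96-well plates, one dose, 48 hours. Percent growth reported; active if below 10.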 Calls of active or inactive are those of the source.

Tests used:
Experiment in all cases: NCI-60 one-dose screen, 48 h (100 = growth as untreated, 0 = no growth, -100 = all killed)
Conditions in all cases: 10 µM unless noted
[1] = system: BT-549 breast
[2] = system: MDA-MB-435 melanoma
[3] = system: SW-620 colon
[4] = system: MCF7 breast
[5] = system: HCT-116 colon
[6] = system: HCC-2998 colon
[7] = system: KM12 colon

Measured: growth

O=C(O)COc1ccc2c(=O)c3sc4c(=O)c5ccccc5c(=O)c4c3c(=O)c2c1
active: [1] -97% | [2] -88.6% | [4] -57% | [6] -21.1%
inactive: [3] 10.1% | [5] 24.9% | [7] 51.5%

COc1ccc(-c2nnc(N3CCN(C(=O)CN4CCN(c5ccc(OC)cc5)CC4)CC3)nc2-c2ccc(OC)cc2)cc1
inactive: [6] 33.9%
active: [1] -81.8% | [2] -68.1% | [3] -92.5% | [4] -69.8% | [5] -41.1% | [7] -13.1%

C#Cc1ccccc1NC(=O)c1sc2nc3c(cc2c1N)CCCCC3
inactive: [1] 96.4% | [2] 95.1% | [3] 102% | [4] 81.5% | [5] 109% | [6] 105% | [7] 102%

C=C1C(=O)O[C@H]2[C@H]1CC/C(COC(=O)/C=C/c1cccnc1)=C\CC[C@@]1(C)O[C@@H]21
active: [3] -32% | [5] -66.3%
inactive: [1] 20.5% | [2] 27.7% | [4] 11.9% | [6] 94.8% | [7] 79.4%

CCCNc1nc(C)[nH]c(=O)c1S
inactive: [1] 113% | [2] 105% | [3] 121% | [4] 111% | [5] 108% | [6] 112% | [7] 107%

CN1CCN(C(=O)[C@@]2(C)CC[C@]3(C)CC[C@]4(C)C(=CC[C@@H]5[C@@]6(C)CC[C@H](OC(=O)c7cccnc7)C(C)(C)[C@@H]6CC[C@]54C)[C@@H]3C2)CC1
active: [3] -35.5%
inactive: [1] 73.8% | [2] 45.4% | [4] 19.1% | [5] 51.7% | [6] 97.3% | [7] 53.2%

COc1cc(C(=O)Nc2cc(O)c(C/C=C(\C)CCC=C(C)C)c(O)c2)cc2c1O[C@]1(C)CC[C@@H](O)C(C)(C)[C@H]1C2
active: [3] 4.02%
inactive: [1] 18.4% | [2] 17.1% | [4] 10.2% | [5] 13.2% | [6] 23.2% | [7] 13.3%

N#CC1(C#N)C2=C(CCCC2)NC(c2c(F)cccc2Cl)C1(C#N)C#N (stereo unspecified)
inactive: [1] 60.4% | [2] 18% | [3] 48.8% | [4] 21.1% | [5] 52.7% | [6] 97.6% | [7] 73.3%

C=C1C(=O)O[C@H]2[C@H]1CC/C(COC(=O)c1cc3ccccc3o1)=C\CC[C@@]1(C)O[C@@H]21
inactive: [6] 61.6% | [7] 26.7%
active: [1] -32.5% | [2] -35.1% | [3] -58.2% | [4] -31.8% | [5] -84.1%

O=C(/C(=C/c1ccc([N+](=O)[O-])cc1)SCc1ccc(Cl)cc1)c1ccc(F)cc1
active: [3] -9.4% | [4] -11.9% | [5] -54.9%
inactive: [1] 78.2% | [2] 49.2% | [6] 84.5% | [7] 23.3%

Cc1cc2ccccc2c[n+]1CC(=O)c1ccc(-c2ccccc2)cc1
inactive: [1] 53.3% | [2] 66.3% | [3] 48.5% | [4] 29.3% | [5] 28.4% | [6] 61.8% | [7] 56.7%

Nn1c(SCC(=O)Nc2ccc(Cl)cc2)nnc1-c1cc(F)c(Cl)cc1Cl
inactive: [1] 114% | [2] 97.3% | [3] 92% | [4] 72.3% | [5] 83.1% | [6] 93.2% | [7] 72.8%

Cc1c(O)c(=O)ccn1-c1nc2ccccc2s1
inactive: [1] 93.4% | [2] 99.7% | [3] 94.9% | [4] 98.6% | [5] 95.8% | [6] 114% | [7] 98.5%

O=C(CCCC(=O)Nc1ccc(-n2nnc3cc(Cl)c(Cl)cc32)cc1)Nc1ccc(-n2nnc3cc(Cl)c(Cl)cc32)cc1
inactive: [1] 51.2% | [2] 51.2% | [3] 49.6% | [4] 22.6% | [5] 45.3% | [6] 93.7% | [7] 70.9%

O=C(Nc1nc(-c2ccccc2)cs1)c1cc(-c2ccc(Br)cc2)nc2ccccc12
inactive: [1] 60.3% | [2] 77.2% | [3] 51.6% | [4] 37.6% | [5] 27.5% | [6] 87.7% | [7] 67%

Cc1c(C(=O)Nc2nc3ccccc3[nH]2)cnn1-c1ccccn1
inactive: [1] 111% | [2] 108% | [3] 107% | [4] 95.6% | [5] 97.3% | [6] 97.3% | [7] 103%

NC(=N\N=C\c1ccccc1O)/C(N)=N/N=C/c1ccccc1O
inactive: [1] 72% | [2] 72.2% | [3] 71.5% | [4] 69.4% | [5] 81.3% | [6] 99.1% | [7] 55.8%

C=C1C(=O)O[C@H]2[C@H]1CC/C(COC(=O)CCCCCCCCC(=O)OC/C1=C/CC[C@@]3(C)O[C@H]3[C@H]3OC(=O)C(=C)[C@@H]3CC1)=C\CC[C@@]1(C)O[C@@H]21
inactive: [6] 44.2% | [7] 20.2%
active: [1] 2.59% | [2] 8.17% | [3] 2.58% | [4] -37% | [5] -62.7%

CN1CCN(/C=C2\CC(C(=O)NCc3ccc(Cl)cc3Cl)NC2=O)CC1 (stereo unspecified)
inactive: [1] 136% | [2] 119% | [3] 98% | [4] 103% | [5] 110% | [6] 101% | [7] 103%

C=C1C(=O)O[C@H]2[C@H]1CC/C(COC(=O)c1cn(C)c3ccccc13)=C\CC[C@@]1(C)O[C@@H]21
active: [1] -24.4% | [2] -51.2% | [3] -65.7% | [4] -46.1% | [5] -77.6%
inactive: [6] 34.9% | [7] 31.2%

CCOC(=O)C1=C(C)n2nc(CC#N)c(C#N)c2NC1c1ccc(Cl)cc1 (stereo unspecified)
inactive: [1] 92% | [2] 100% | [3] 97.5% | [4] 90.2% | [5] 101% | [6] 99.9% | [7] 85.4%

C=CCn1c(CN2CCN(c3cc4c(cc3F)c(=O)c(C(=O)O)cn4C3CC3)CC2)n[nH]c1=S
inactive: [1] 105% | [2] 102% | [3] 105% | [4] 95.7% | [5] 105% | [6] 107% | [7] 99.4%

Cc1ccc(-c2nc(C#N)c(S(=O)(=O)N(C)CCO)o2)cc1
inactive: [1] 76.7% | [2] 65% | [3] 35.1% | [4] 39.8% | [5] 53.4% | [6] 107% | [7] 89.9%

O=C(O)c1cc(N=Nc2ccc(-c3ccc(N=Nc4c(S(=O)(=O)O)cc5ccc(Nc6ccccc6)cc5c4O)cc3)cc2)ccc1O
inactive: [1] 115% | [2] 106% | [3] 102% | [4] 92.3% | [5] 105% | [6] 89.8% | [7] 99.6%

CC(C)(C)c1nc2c(s1)c1nc(N)ncc1c1ccc(NS(=O)(=O)c3c(F)cccc3F)c(F)c12
inactive: [1] 77.4% | [2] 38.6% | [3] 110% | [4] 89.8% | [5] 49.3% | [6] 82% | [7] 35.5%

COc1cc(NC(=O)Nc2cnc(Nc3ccc(N4CCOCC4)cc3)nc2Oc2ccc(C(F)(F)F)cc2)cc(OC)c1
inactive: [1] 111% | [2] 107% | [3] 107% | [4] 101% | [5] 104% | [6] 104% | [7] 103%

COc1ccc(/C=C/C(=O)c2ccc(NC(=O)CSc3nnc(-c4ccc(OC)c(OC)c4)n3-c3ccccc3)cc2)cc1
active: [4] -8.34% | [5] -85.8%
inactive: [1] 55.2% | [2] 45.3% | [3] 10.2% | [6] 94.9% | [7] 61.3%

Cc1nc2sc(C(=O)Nc3cccc(Cl)c3C)c(N)c2cc1C(C)O (stereo unspecified)
inactive: [1] 51.3% | [3] 38.5% | [4] 16.6% | [5] 13.9% | [6] 30.4% | [7] 19.1%
active: [2] 1.51%

COc1ccc(-n2cc(COc3ccc4c5ccnc(C)c5n(CC(C)C)c4c3)nn2)cc1
inactive: [1] 66% | [2] 87.3% | [3] 78.9% | [4] 54.3% | [5] 50.5% | [6] 85.1% | [7] 80.2%

COc1cc(/C=C/C(=O)/C=C/c2cc3ccc(Cl)cc3n(Cc3ccccc3)c2=O)ccc1O
active: [1] -19.2% | [2] -19.1% | [3] 3.39% | [5] -82.6% | [6] -73.8% | [7] -52.3%
inactive: [4] 26.2%

C=C(C)[C@@H]1CC[C@]2(C(=O)N=C=S)CC[C@]3(C)[C@H](CC[C@@H]4[C@@]5(C)CCC(=O)C(C)(C)[C@@H]5CC[C@]43C)[C@@H]12
inactive: [1] 47.3% | [2] 47.1% | [3] 28.8% | [4] 16.4% | [5] 13.8% | [6] 43.3% | [7] 21.2%

Cc1cc(Nc2nc(SCc3ccc(C(=O)Nc4ccc(F)cc4N)cc3)nn3cccc23)n[nH]1
inactive: [1] 27% | [2] 12.8% | [3] 23.9% | [4] 23.5% | [5] 10.1% | [6] 23.9%
active: [7] 7.02%

c1ccc(Sc2ncccn2)nc1
inactive: [1] 137% | [2] 104% | [3] 95.3% | [4] 93.2% | [5] 99.3% | [6] 101% | [7] 106%
